These results are taken from the OligoGym collection.
Further: reference of the scale not given here.

The target of the first test is SC5DL. As to the kind of experiment: pooled miR-30 sensor sort-seq; sequence = guide strand. The note with it: shRNA.
Take TTACTATGTATCTTGACTGTAT: the sensor-assay potency score (higher = more potent) worked out at 0.237.
The sequence TTAACCAAGATGTACAGACTTA yielded a sensor-assay potency score (higher = more potent) of -0.113.
On to TAAACTTAATCTCTCGACGGAC, for which the sensor-assay potency score (higher = more potent) was -0.573.
On the same count and under the same terms, to TTTACTATGTATCTTGACTGTA belongs -0.0112.
Still for that read-out and setting: to AAGACTAATAGCTTGTCGGAAG belongs -1.
The same measure, in the same setting: the same measure for TTATTAAGCACAATGATTCTTA: -0.0651; for TATCATTATCATACCAACGTTG: -0.725.
TTGAAGAATTAACCATTCCTGA: the sensor-assay potency score (higher = more potent) is -0.422.
Regarding TTTCATTAATGCATGATCGAAG, the sensor-assay potency score (higher = more potent) is -0.355.
Still for that read-out and setting: to TTGAATGAGCCGCCAATCCTAT belongs -0.95; to TATATGGTAAGGTAGACTCTGA, -0.406; to TAAAAAAATAGTAATCTGCAAC, -0.802.

The target of another test is SCAF4. The description is as above. The note with it: shRNA.
The sequence TTGAGTTGTCTGAAACAGCTGA displayed a sensor-assay potency score (higher = more potent) of 0.384.
Same read-out and setting: to TTACACTTTTTGATGAACTTTT belongs -0.768; to TACTATTTGAACTACATGCTTA, 0.0032; to TCTACCTGAATTGAACTGCTGC, 0.449.
On the same count and under the same terms, to TTTAATAGCAGCTTTAGTGATG belongs -0.529.
